Source: PubChem BioAssay
An excerpt weighted towards active compounds, which were near 7.4% of everything screened.
HEK293 viab – GF-AFC viability counterscreen for inhibitors of alpha-synuclein gene (SNCA) expression | HEK-293-SNCA-luc viability, GF-AFC fluorescence, 24 h | Potency, µM (top dose mostly 57.1 µM), inactives show at the top dose activity change, negative = cytotoxicity, hits mostly cytotoxic | 150,000 tested, 0.12% active | AID 1671193, 2021;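 further: 0% = DMSO-treated cells and -100% = medium-only wells without cells; nearly all actives have a fitted effect of over 30% in size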
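Cytotoxicity counterscreen: after 24 h compound treatment of genome-edited SNCA-luciferase HEK-293 cells, live-cell protease substrate GF-AFC read by fluorescence after 30 min; activity scaled between DMSO (0%) and medium-only (-100%), curves Hill-fitted.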
Luciferase inh – Firefly luciferase inhibition profiling of diverse chemical library using quantitative high-throughput screening; Luciferin 4-monooxygenase (Photinus pyralis), P08659; purified P. pyralis luciferase, luminescence, biochemical; Potency, µM (highest dose often 115 µM), usual class: inhibitors; 76,000 tested, 2.5% active; AID 1347043, 2019; further: nearly all actives have a fitted effect of over 65% in size
Target sequence (P08659 whole entry, looked up): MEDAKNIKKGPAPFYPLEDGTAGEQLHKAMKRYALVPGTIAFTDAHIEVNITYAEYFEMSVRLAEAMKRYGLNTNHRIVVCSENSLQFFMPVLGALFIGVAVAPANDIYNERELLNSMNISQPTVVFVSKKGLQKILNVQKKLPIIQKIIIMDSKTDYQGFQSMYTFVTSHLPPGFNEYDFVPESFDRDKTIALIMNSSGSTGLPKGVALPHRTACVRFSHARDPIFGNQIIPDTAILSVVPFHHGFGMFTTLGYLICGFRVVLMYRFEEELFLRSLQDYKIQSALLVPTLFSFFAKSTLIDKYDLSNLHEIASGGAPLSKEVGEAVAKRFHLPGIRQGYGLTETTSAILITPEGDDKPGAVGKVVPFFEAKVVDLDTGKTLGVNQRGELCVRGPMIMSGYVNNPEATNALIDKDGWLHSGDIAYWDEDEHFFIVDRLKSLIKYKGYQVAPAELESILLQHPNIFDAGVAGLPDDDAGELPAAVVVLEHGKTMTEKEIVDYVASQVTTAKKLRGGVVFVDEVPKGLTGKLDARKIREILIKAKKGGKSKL
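Purified 10nM P. pyralis luciferase with 10uM D-luciferin and 10uM ATP in 50mM Tris acetate pH 7.5, 10mM Mg acetate, 0.01% Tween-20, 0.05% BSA. qHTS titration; luminescence read by CCD imager.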
HEK cytotox – Cytotoxic Profiling in HEK 293 Cell Line of Diverse Libraries Using Quantitative High-Throughput Screening. HEK 293 viability, ATP luminescence (CellTiter-Glo), 48-72 h. Potency, µM (series often up to 115 µM), for the others: top-dose activity change, negative = cytotoxicity, hits mostly inhibitors. 94,000 tested, 6.6% active. AID 1345083, 2018; further: nearly all actives have a fitted effect of over 60% in size
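CellTiter-Glo luminescence (cellular ATP) was read after 48 or 72 hr of compound exposure at 37 degree Celsius. Cells were HEK 293 plated at 250 cells/well.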
NPR1 antag – Natriuretic polypeptide receptor (hNpr1) antagonism - Primary qHTS | Atrial natriuretic peptide receptor 1 (Homo sapiens), P16066 | HEK293 hNpr1 GloSensor cGMP, ANP-stimulated luminescence | Potency, µM (top dose mostly 46.3 µM), inactives show at the highest dose activity change, negative = inhibition, actives largely listed as inhibitors | 76,000 tested, 1.6% active | AID 1347048, 2019; calls by dose curve; further: nearly all actives have a fitted effect of over 60% in size
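HEK293 cells stably expressing human Npr1 and cGMP GloSensor pGS-40F, loaded 2 h with 2% GloSensor reagent, given compound 30 min at room temperature. Luminescence read before and 20 min after 0.1 nM hNppA.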
SNCA expr inhib – Primary qHTS assay for inhibitors of alpha-synuclein gene (SNCA) expression; Potency, µM (doses to about 57.2 µM), for inactives: at the highest dose activity change, negative = inhibition, most hits filed as inhibitors; HEK-293 SNCA-luciferase knock-in, luminescence, 24 h; AID 1671194, 2021; 140,000 tested, 0.17% active;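 further: plate controls were DMSO cells for no effect and cell-free wells for full effect; nearly all actives have a fitted effect of over 45% in size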
NIH3T3 tox – Cytotoxic Profiling in NIH 3T3 Cell Line of Diverse Libraries Using Quantitative High-Throughput Screening. NIH 3T3 viability, CellTiter-Glo ATP luminescence, 48-72 h. Potency, µM (highest dose often 96.7 µM), for the others: at the highest dose activity change, negative = cytotoxicity, most hits filed as inhibitors. 94,000 tested, 4.3% active. AID 1345082, 2018; further: nearly all actives have a fitted effect of over 55% in size
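Cells were seeded at 400 per well, treated with pin-transferred compound, and kept 48 or 72 hr at 37 °C before CellTiter-Glo addition and luminescence imaging of cellular ATP.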
An asterisk follows results filed as active; i = inactive; ? = inconclusive; nt = no result given; [ ] = another dose, or the depositor's remark. Unless noted, the call rests on the fitted dose curve; in most records, active means well fitted curve in the direction sought with a large enough effect; inconclusive means small, poorly fitted or top-dose-only effect, or another doubt; inactive means no such curve, though single readings can be large; an effect the other way counts as inactive or inconclusive. Unless noted, on the % scale 0 is the no-effect control and ±100 the full control effect; potency means the concentration at half of the fitted maximal effect.

SMILES	HEK293 viab	Luciferase inh	HEK cytotox	NPR1 antag	SNCA expr inhib	NIH3T3 tox
O=C(NCCOc1ccccc1)c1nc2c(o1)CCN(Cc1cc(F)ccc1F)CC2	-7.4%[87.6 µM]	i	?	-3.7%[70.6 µM]	0.7%[87.6 µM]	?
COc1ccc(F)cc1-c1cccc(C(=O)O)c1	1.9%[87.6 µM]	nt	-3.6%[172 µM]	nt	20.4%[87.6 µM]	-9.8%[138 µM]
COc1nc2nc(CCc3ccccc3)n(C)c2cc1-c1ccc(CO)cc1	-20.4%[87.6 µM]	?	?	-2.2%[70.6 µM]	6.7%[87.6 µM]	?
CCc1ccc(C(=O)N2CCC(c3cc(-c4cccc(OC)c4)n[nH]3)CC2)cc1	8.2%	i	44.7µM*	?	32.5%	?
Cc1ccc(C)c(NC(=O)CN2C(=O)NC(c3ccc(Cl)cc3)C3=C2COC3=O)c1 (stereo unspecified)	6.0%	i	?	-8.7%	?	?
Cn1cnc(S(=O)(=O)N2CCC(OCc3noc(C4CCCO4)n3)CC2)c1 (stereo unspecified)	?	nt	-4.9%	nt	24.2%	0.4%
CSc1ccc(-c2cccc(C(=O)NCC(=O)NC3CCCCCC3)c2)cc1	2.0%	nt	?	nt	50.5%	-26.3%
COc1ccccc1-c1cccc(C(=O)N2CCN(C(=O)Cc3cccc(Cl)c3)CC2)c1	8.0%[12.5 µM]	nt	?	nt	36.9%	?
COc1ccc(C(=O)N2CCC3(CC2)CCN(Cc2cccs2)c2ccccc2O3)cc1	?	i	39.8µM*	7.3%	?	?
COC(=O)[C@@H]1Cc2c([nH]c3ccccc23)[C@H]2C[C@H](NCc3cccs3)C[C@@H](c3ccc(F)cc3)N21	-25.8%	i	28.2µM*	0.5%	-23.8%	22.4µM*
COc1cccc2sc(NC(=O)c3ccc4c(c3)OCCN(C3CCC3)C4)nc12	?	?	31.6µM*	?	?	?
COc1ccccc1Nc1c2c(nc3ccc(NC(=O)c4cccc(OC)c4OC)cc13)CCCC2	15.8µM*	nt	nt	nt	?	nt
Cc1cc(C(=O)N2CCCC(C(=O)Nc3cccc(-c4cc5ccccc5[nH]4)c3)C2)nn1C (stereo unspecified)	?	?	31.6µM*	-6.3%	?	?
O=C(Nc1ccc2c(c1)OCO2)C1CCc2sc(C(=O)N3CCCC3)cc2C1 (stereo unspecified)	-26.7%	?	31.6µM*	?	17.7%	22.4µM*
COc1ccccc1-c1cccc(CN2CCCC(C(=O)NC3CC3)C2)c1 (stereo unspecified)	9.2%	nt	?	nt	-16.4%	?
O=C(CC1CCCN(c2cnn(CC3CC3)c(=O)c2)C1)Nc1cccc(F)c1 (stereo unspecified)	-7.5%	i	?	1.2%	-16.9%	22.4µM*
Cc1nnc2ccc(N3CCC(NC(=O)c4ccc(C(F)(F)F)cc4)C3)nn12 (stereo unspecified)	nt	nt	-17.6%	nt	nt	-20.8%
Cc1cccc(-c2cccc(NC(=O)C3CCCN(C(=O)c4cccc(C)n4)C3)c2)c1 (stereo unspecified)	-18.3%	25.1µM*	?	-1.7%	84.0%	?
CC(C)CCN1CCC2(CC1)OC(=O)N(Cc1ccc(O)cc1)C2(C)c1ccccc1 (stereo unspecified)	-7.6%[87.6 µM]	i	?	-16.8%[70.6 µM]	1.1%[87.6 µM]	89.1µM*
CCNc1cc(N2CCC(CCC(=O)NCCc3cccnc3)CC2)ncn1	-14.4%	i	?	-12.7%	?	-31.8%
COc1ccc(CN2Cc3cc(NC(=O)c4ccccc4F)ccc3OC(C)C2=O)c(OC)c1 (stereo unspecified)	-0.3%	i	35.5µM*	-2.1%	-7.7%	?
CC(=O)NC1CCCc2c1[nH]c1ccc(Cl)cc21 (stereo unspecified)	-5.8%	i	?	-1.0%	11.7%	?
O=C(Nc1ccc2c(c1)CN(Cc1ccccc1F)C(=O)CO2)c1ccc(Cl)cc1	-15.0%	?	39.8µM*	-26.1%	-4.9%	?
O=C(C1CC1)N1CCC2(CC1)CC(N(Cc1ccc(F)cc1)C1CC1)CCO2 (stereo unspecified)	-15.8%	i	?	15.4%	-15.1%	-27.0%
NC(=O)Cn1ccc2cc(OCC3CCN(C(=O)C4CC4)CC3)cnc21	3.4%[87.6 µM]	?	-19.9%[172 µM]	-1.3%[70.6 µM]	?	?
SMILES	HEK293 viab	Luciferase inh	HEK cytotox	NPR1 antag	SNCA expr inhib	NIH3T3 tox
CCN1CCN(C(=O)c2nc3sccn3c2-c2ccc(OC)cc2)CC1	5.3%	nt	2.5%	nt	-20.7%	-2.6%
CN(C)Cc1nnc(C2CCCN(C(=O)CN(C)c3ccccc3)C2)n1C (stereo unspecified)	18.5%	i	-22.6%	-3.1%	-16.8%	-19.5%
COC(=O)N(C)Cc1cccc(N2CCN([S+](=O)([O-])c3c(Cl)cccc3Cl)CC2)c1F	nt	nt	14.1µM*	nt	nt	?
c1cc(-c2cc3c(ccn3Cc3ccncc3)c(N3CCOCC3)n2)cc(N2CCOCC2)c1	-6.0%	i	?	-1.7%	12.6%	31.6µM*
O=C1N(c2ccccc2)c2ccccc2C12CCN(Cc1cccnc1)C2 (stereo unspecified)	-5.9%	nt	?	nt	-22.1%	?
COc1ccc(-c2ccccc2C(=O)NCc2ccccn2)nn1	nt	nt	i	nt	nt	-7.4%[138 µM]
Cc1nn(-c2ccccc2)c2c1C(C1CC1)N(C1CCN(C(=O)c3ccc(Cl)cc3)CC1)C2=O (stereo unspecified)	nt	nt	-4.2%	nt	nt	-15.7%
Cn1ncc(N2CCCC(CC(=O)Nc3cccc(F)c3)C2)cc1=O (stereo unspecified)	0.4%	i	-19.2%	2.2%	19.2%	?
COc1ccc(CN2C[C@H]3CN(Cc4cccnc4)CCN3C2=O)cc1	4.1%[87.6 µM]	i	1.9%[172 µM]	1.2%[70.6 µM]	14.2%[87.6 µM]	0.3%[138 µM]
COc1ccc(CNC(=O)c2noc(-c3ccc4c(c3)OCO4)n2)cc1	13.4%	31.6µM*	?	3.0%	100.3%	?
O=C(NC1CCCN(c2ccc3nnc(-c4ccccc4)n3n2)C1)c1ccc(F)cc1 (stereo unspecified)	nt	nt	i	nt	nt	-26.0%
CCC(CC)C(=O)NC[C@@H]1C=C(C)[C@H](Cc2nc3c(C)cccc3[nH]2)C[C@H]1C(C)C	14.1µM*	i	44.7µM*	-14.4%[70.6 µM]	?	?
